# Measured values taken from PubChem BioAssay (Tox21).
# Values joined by “and” are separate entries in the source; they are usually repeats but may differ in a detail not shown here. Equal entries are not always repeated. Records with an inconclusive call do not appear. Where a call stands in place of a potency, no number is given. Where a structure was tested more than once in an assay, its records may differ in their call. Active and inactive are the calls of the source. Unless noted, calls follow the shape of the full dose curve.
# Legend:
# [1] = Nuclear factor erythroid 2-related factor 2/antioxidant responsive element (Nrf2/ARE) small molecule agonists: qHTS cell viability counter screen in human keratinocytes (AID 1919968; active = well fitted curve in the direction sought with a large enough effect in the repeat runs; an effect the other way counts as inactive or inconclusive; also: nearly all actives have a fitted effect of over 55% in size; also: potency is read from the fitted curve at half-maximal effect)
# How it was run: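 CellTiter-Fluor fluorescence, read 1 h after reagent, gave viability in the same wells as the ARE-luciferase assay. KeratinoSens cells (1,500/well) had 23 h compound exposure at 37 C/5% CO2 following 5 h plating.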
# [2] = Nuclear factor erythroid 2-related factor 2/antioxidant responsive element (Nrf2/ARE) small molecule agonists: luciferase reporter gene qHTS assay in human keratinocytes (AID 1919969); also: nearly all actives have a fitted effect of over 35% in size; also: potency is read from the fitted curve at half-maximal effect
# [3] = biological target: Gonadotropin-releasing hormone receptor (Homo sapiens) (UniProt P30968); assay: Human gonadotropin-releasing hormone receptor (GnRHR) small molecule agonists, calcium flux assay in GnRHR-HEK293 cells (AID 1920063); also: nearly all actives have a fitted effect of over 35% in size
# Sequence of Gonadotropin-releasing hormone receptor (Homo sapiens) (P30968 whole entry, looked up): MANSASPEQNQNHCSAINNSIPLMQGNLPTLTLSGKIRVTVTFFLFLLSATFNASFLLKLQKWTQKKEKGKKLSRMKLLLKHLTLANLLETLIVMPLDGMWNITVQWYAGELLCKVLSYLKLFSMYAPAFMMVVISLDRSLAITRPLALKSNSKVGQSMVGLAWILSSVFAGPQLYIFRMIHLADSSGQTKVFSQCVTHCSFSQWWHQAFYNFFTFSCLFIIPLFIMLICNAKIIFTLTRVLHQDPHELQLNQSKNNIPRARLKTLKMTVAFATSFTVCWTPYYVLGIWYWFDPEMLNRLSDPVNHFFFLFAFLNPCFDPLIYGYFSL
# How it was run: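 Agonist mode: compounds at 15 concentrations, in triplicate, went onto calcium dye-loaded GnRHR-HEK293 cells. Intracellular calcium was then followed as 480/540 nm fluorescence at 1 s intervals over 3 min.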
# [4] = biological target: KiSS-1 receptor (Homo sapiens) (UniProt Q969F8); assay: Human kisspeptin (KISS1R) small molecule agonists, calcium flux assay in KISS1R-HEK293 cells (AID 1920064; active = well fitted curve in the direction sought with a large enough effect in the repeat runs; an effect the other way counts as inactive or inconclusive)
# Sequence of KiSS-1 receptor (Homo sapiens) (Q969F8 whole entry, looked up): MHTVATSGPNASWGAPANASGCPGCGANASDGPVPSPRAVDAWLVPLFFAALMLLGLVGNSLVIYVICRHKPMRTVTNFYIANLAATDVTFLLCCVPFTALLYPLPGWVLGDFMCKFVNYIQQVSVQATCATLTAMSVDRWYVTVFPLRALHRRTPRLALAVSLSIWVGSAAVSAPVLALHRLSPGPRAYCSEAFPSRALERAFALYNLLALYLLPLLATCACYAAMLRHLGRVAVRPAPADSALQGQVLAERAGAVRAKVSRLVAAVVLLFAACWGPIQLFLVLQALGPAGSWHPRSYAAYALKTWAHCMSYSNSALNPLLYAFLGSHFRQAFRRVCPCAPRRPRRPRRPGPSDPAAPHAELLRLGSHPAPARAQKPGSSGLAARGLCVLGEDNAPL
# How it was run: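 Agonist mode: intracellular calcium rise tracked at 1 s intervals over 3 min (480/540 nm) immediately after compound addition to dye-loaded KISS1R-HEK293 stable cells. Each compound tested at 15 concentrations in triplicate.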
# [5] = G protein-coupled receptor (GPCR) small molecule agonists, calcium flux assay: HEK293 wild type cell line counter screen (AID 1920065)
# How it was run: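 Calcium flux counter screen: compound added in agonist mode at 15 concentrations in triplicate to dye-loaded parental HEK293 cells. Fluorescence (480/540) read kinetically for 3 min; ATP served as positive control.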
# [6] = p53 small molecule agonists, cell-based qHTS assay with human liver microsomes (AID 1963577);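 also: p53 response element beta-lactamase reporter cells with liver microsomes plus NADPH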
# How it was run: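 Metabolically competent format: test substances, human liver microsomes and NADPH (both 0.5 mg/mL final) incubated with p53RE-bla cells 16 h at 37 C. Beta-lactamase reporter signal then quantified by fluorescence.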
# [7] = p53 small molecule agonists, cell-based qHTS assay with rat liver microsomes (AID 1963578)
# How it was run: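 Each plate received p53RE-bla cells, then compound, then rat liver microsomes and NADPH (both 0.5 mg/mL final). Plates were held 16 h at 37 C, and beta-lactamase activity was detected with LiveBLAzer over 2 h.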
# [8] = p53 small molecule agonists, cell-based qHTS assay with human liver microsomes: qHTS cell viability counter screen (AID 1963579); also: nearly all actives have a fitted effect of over 45% in size; also: potency is read from the fitted curve at half-maximal effect
# How it was run: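 Tox21 library compounds, delivered from DMSO stocks, were tested on p53RE-bla cells together with 0.5 mg/mL human liver microsomes and 0.5 mg/mL NADPH (final) over 16 h at 37 C; CellTiter-Glo luminescence served as the cytotoxicity measure.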
# [9] = p53 small molecule agonists, cell-based qHTS assay with rat liver microsomes: qHTS cell viability counter screen (AID 1963580); also: nearly all actives have a fitted effect of over 45% in size; also: potency is read from the fitted curve at half-maximal effect
# How it was run: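 Cytotoxicity counter screen: intracellular ATP read by CellTiter-Glo luminescence in the p53 reporter wells. HCT-116 p53RE-bla cells were treated for 16 h at 37 C alongside rat liver microsomes and NADPH, each 0.5 mg/mL final.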
# [10] = p53 small molecule agonists, cell-based qHTS assay (AID 1963582; active = well fitted activation curve with a large enough effect in the signal ratio in the repeat runs, not every such curve was filed as active; the % refers to the signal ratio)
# How it was run: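 Read-out is beta-lactamase FRET fluorescence after 2 h at room temperature with LiveBLAzer B/G substrate. p53 response element-bla cells were treated 16 h at 37 C with compounds in DMSO, added 5 h after seeding.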
# [11] = biological target: 5-hydroxytryptamine receptor 2A (Homo sapiens) (UniProt P28223); assay: 5-hydroxytryptamine receptor 2A (HTR2A) small molecule antagonists, cell-based qHTS assay (AID 1963586); also: nearly all actives have a fitted effect of over 45% in size
# Sequence of 5-hydroxytryptamine receptor 2A (Homo sapiens) (P28223 whole entry, looked up): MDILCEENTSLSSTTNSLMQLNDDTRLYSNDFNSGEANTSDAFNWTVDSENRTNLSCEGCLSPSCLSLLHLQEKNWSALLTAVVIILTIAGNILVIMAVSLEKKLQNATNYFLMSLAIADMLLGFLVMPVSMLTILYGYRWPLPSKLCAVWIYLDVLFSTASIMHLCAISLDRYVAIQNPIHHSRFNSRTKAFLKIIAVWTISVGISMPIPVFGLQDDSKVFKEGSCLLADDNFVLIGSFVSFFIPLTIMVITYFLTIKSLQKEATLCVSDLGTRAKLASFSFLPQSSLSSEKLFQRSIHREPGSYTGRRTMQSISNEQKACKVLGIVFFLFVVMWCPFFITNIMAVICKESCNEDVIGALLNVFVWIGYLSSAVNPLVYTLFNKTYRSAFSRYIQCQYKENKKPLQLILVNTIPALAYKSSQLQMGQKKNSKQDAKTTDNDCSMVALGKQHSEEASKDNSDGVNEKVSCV
# How it was run: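 CHO cells stably expressing human HTR2A were plated for 18 h at 37 C, then loaded with calcium dye for 1 h. Compounds were preincubated 5 min at room temperature before DOI (4 nM solution) was added. Kinetic fluorescence was read for 3 min.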
# [12] = biological target: 5-hydroxytryptamine receptor 2A (Homo sapiens) (UniProt P28223); assay: 5-hydroxytryptamine receptor 2A (HTR2A) small molecule agonists, cell-based qHTS assay (AID 1963587); also: nearly all actives have a fitted effect of over 30% in size; also: potency is read from the fitted curve at half-maximal effect
# How it was run: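 Kinetic calcium-flux fluorescence (2 min, 1 sec intervals) after compound addition in agonist mode. HTR2A-CHO cells were cultured 18 h, then dye-loaded 1 h at 37 C.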
# [13] = biological target: Muscarinic acetylcholine receptor M1 (Homo sapiens) (UniProt P11229); assay: Cholinergic receptor muscarinic 1 (CHRM1) small molecule antagonists, cell-based qHTS assay (AID 1963588); also: nearly all actives have a fitted effect of over 40% in size; also: potency is read from the fitted curve at half-maximal effect
# Sequence of Muscarinic acetylcholine receptor M1 (Homo sapiens) (P11229 whole entry, looked up): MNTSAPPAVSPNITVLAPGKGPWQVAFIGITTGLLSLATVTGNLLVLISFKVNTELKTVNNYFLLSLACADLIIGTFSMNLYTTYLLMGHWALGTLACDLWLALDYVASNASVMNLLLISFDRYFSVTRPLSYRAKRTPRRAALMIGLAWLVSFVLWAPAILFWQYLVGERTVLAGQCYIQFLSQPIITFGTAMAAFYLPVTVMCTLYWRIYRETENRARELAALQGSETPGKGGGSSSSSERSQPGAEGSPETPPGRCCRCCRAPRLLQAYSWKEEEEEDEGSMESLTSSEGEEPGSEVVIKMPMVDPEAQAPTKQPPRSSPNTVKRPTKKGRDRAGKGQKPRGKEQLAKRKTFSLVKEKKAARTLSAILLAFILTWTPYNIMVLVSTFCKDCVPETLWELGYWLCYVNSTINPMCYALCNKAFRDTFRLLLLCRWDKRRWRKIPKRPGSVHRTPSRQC
# How it was run: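 Compounds were tested at 15 concentrations in three independent runs. Dye-loaded CHRM1-CHO cells were exposed 5 min at room temperature before stimulation by acetylcholine added at 50nM. Intracellular calcium was read kinetically on FDSS for 3 min.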
# [14] = biological target: Muscarinic acetylcholine receptor M1 (Homo sapiens) (UniProt P11229); assay: Cholinergic receptor muscarinic 1 (CHRM1) small molecule agonists, cell-based qHTS assay (AID 1963589); also: nearly all actives have a fitted effect of over 35% in size
# How it was run: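 Agonist-mode calcium-flux screen: compounds at 15 concentrations, three independent runs, were pin-transferred onto dye-loaded human CHRM1-CHO cells. Fluorescence was then recorded kinetically every second over minutes.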
# [15] = cAMP Responsive Elements (CRE) small molecule agonists, cell-based qHTS assay (AID 1963590)
# How it was run: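 Agonist mode: compound added to CRE-bla HEK 293T cells (2,000/well, 18 h after plating) for 3 h at 37 C/5% CO2. Reporter activity detected via FRET beta-lactamase substrate, 2 h room-temperature loading.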
# [16] = cAMP Responsive Elements (CRE) small molecule antagonists, cell-based qHTS assay (AID 1963591; active = well fitted inhibition curve with a large enough effect in the signal ratio in the repeat runs, not every such curve was filed as active; the % refers to the signal ratio)
# How it was run: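 Antagonist mode: compounds are added alongside the adenylyl cyclase activator NKH477 (0.25 uM final) to CRE-bla HEK293T cells for 3 h. LiveBLAzer FRET substrate, 2 h at room temperature, reports bla expression.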
# [17] = biological target: Beta-2 adrenergic receptor (Homo sapiens) (UniProt P07550); assay: Adrenergic beta2 receptor (ADRB2) small molecule antagonists, cell-based qHTS assay (AID 1963592); also: series mostly up to about 92 µM; nearly all actives have a fitted effect of over 50% in size
# Sequence of Beta-2 adrenergic receptor (Homo sapiens) (P07550 whole entry, looked up): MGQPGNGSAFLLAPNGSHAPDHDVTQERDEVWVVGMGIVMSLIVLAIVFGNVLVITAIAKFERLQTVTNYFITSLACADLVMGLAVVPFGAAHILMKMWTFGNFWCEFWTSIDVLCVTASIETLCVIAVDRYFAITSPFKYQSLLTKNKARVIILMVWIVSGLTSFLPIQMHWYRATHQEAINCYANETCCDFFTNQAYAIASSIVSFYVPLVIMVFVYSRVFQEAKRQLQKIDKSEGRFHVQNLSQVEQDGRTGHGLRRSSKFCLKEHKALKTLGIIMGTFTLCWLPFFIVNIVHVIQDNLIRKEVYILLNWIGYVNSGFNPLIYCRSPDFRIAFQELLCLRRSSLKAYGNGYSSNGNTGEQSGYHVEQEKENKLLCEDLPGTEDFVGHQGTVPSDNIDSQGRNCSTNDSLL
# How it was run: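 Assay format: CHO-ADRB2 cells, 18-20hr seeding at 37C/5% CO2, then compound plus 1nM isoproterenol agonist mix for 0.5hr RT. Homogeneous time-resolved fluorescence cAMP detection after 1hr, expressed as 665/615 nm ratio.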
# [18] = biological target: D(2) dopamine receptor (Homo sapiens) (UniProt P14416); assay: Dopamine D2 receptor (DRD2) small molecule agonists, cell-based qHTS assay (AID 1963594); also: nearly all actives have a fitted effect of over 35% in size
# Sequence of D(2) dopamine receptor (Homo sapiens) (P14416 whole entry, looked up): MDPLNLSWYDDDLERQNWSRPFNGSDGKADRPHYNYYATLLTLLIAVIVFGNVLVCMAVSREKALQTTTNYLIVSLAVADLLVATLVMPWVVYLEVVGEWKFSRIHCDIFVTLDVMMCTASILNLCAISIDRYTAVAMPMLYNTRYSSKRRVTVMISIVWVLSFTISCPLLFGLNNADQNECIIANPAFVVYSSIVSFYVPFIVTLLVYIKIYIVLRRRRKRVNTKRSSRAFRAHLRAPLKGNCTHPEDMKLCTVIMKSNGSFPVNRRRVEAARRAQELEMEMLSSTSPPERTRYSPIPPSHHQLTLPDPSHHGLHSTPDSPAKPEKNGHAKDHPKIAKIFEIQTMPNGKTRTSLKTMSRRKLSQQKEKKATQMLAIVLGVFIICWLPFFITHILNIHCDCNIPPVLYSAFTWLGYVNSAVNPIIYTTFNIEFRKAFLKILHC
# How it was run: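 cAMP accumulation in DRD2-HEK293 cells measured by HTRF after 1 h detection; compounds added 10 min before NKH477 (200nM […]) forskolin-analogue stimulation, 30 min at room temperature, with Ro20-1724 present at 0.1 mM final.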
# [19] = biological target: D(2) dopamine receptor (Homo sapiens) (UniProt P14416); assay: Dopamine D2 receptor (DRD2) small molecule antagonists, cell-based qHTS assay (AID 1963595; active = well fitted inhibition curve with a large enough effect in the signal ratio in the repeat runs, with a control signal flat; the % refers to the signal ratio; also: potency is read from the fitted curve at half-maximal effect)
# How it was run: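 Stable D2 receptor HEK293 line, 24 h after seeding. Compound preincubated 10 min, then quinpirole (12 nM) with forskolin analogue NKH477 (200 nM), 30 min, room temperature. Detection by time-resolved FRET of cAMP.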
# [20] = p53 small molecule agonists, cell-based qHTS assay: qHTS cell viability counter screen (AID 1963581); also: nearly all actives have a fitted effect of over 45% in size; also: potency is read from the fitted curve at half-maximal effect
# How it was run: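 Counter screen read by CellTiter-Glo luminescence (ATP content, 30 min at room temperature), run in the same wells as the beta-lactamase reporter read. HCT-116 p53RE-bla cells saw compounds for 16 h at 37 C.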
SMILES,Potency [1],Potency [2],Potency [3],Potency [4],Potency [5],Potency [6],Potency [7],Potency [8],Potency [9],Potency [10],Potency [11],Potency [12],Potency [13],Potency [14],Potency [15],Potency [16],Potency [17],Potency [18],Potency [19],Potency [20]
CC(C(=O)c1ccccc1)N(C)C (stereo not given),inactive,inactive,inactive,inactive,inactive,inactive,inactive,inactive,inactive,inactive,inactive,inactive,inactive,inactive,inactive,inactive,inactive,inactive,inactive,
CCOC(=O)C(C)OC(=O)c1cc(Oc2ccc(C(F)(F)F)cc2Cl)ccc1[N+](=O)[O-] (stereo not given),inactive,inactive,inactive,inactive,inactive,inactive,inactive,inactive,inactive,,inactive,inactive,inactive,inactive,inactive,inactive,inactive,inactive,inactive,inactive
Nc1ccncc1,inactive,inactive,inactive,inactive,inactive,inactive,inactive,inactive,inactive,,inactive,inactive,,inactive,inactive,inactive,inactive,inactive,inactive,inactive
CCC(C)(C)c1ccc(O)c(C(C)(C)CC)c1,13.5 µM (active) and 24.3 µM (active),7.7 µM (active),inactive,inactive,inactive,inactive,inactive,45.3 µM (active) and 25.7 µM (active),inactive and 25.7 µM (active),,,,20.9 µM (active),inactive,,,inactive,inactive,inactive and 43.3 µM (active),18 µM (active) and 22.9 µM (active)
CCCC[n+]1cccc(C)c1,inactive,inactive,inactive,inactive,inactive,inactive,inactive,inactive,inactive,,inactive,,,inactive,inactive,inactive,inactive,inactive,inactive,inactive
CCC(C)(C)c1ccc(O)cc1,61.8 µM (active) and inactive,inactive,inactive,inactive,inactive,inactive,inactive,inactive,inactive,,,55.5 µM (active) and inactive,inactive,inactive,,,,inactive,inactive,inactive
CC1(C)[C@H](C(=O)O[C@H](C#N)c2cccc(Oc3ccccc3)c2)[C@@H]1/C=C(\Cl)C(F)(F)F,inactive,inactive,inactive,inactive,inactive,inactive,inactive,inactive,inactive,,inactive,inactive,inactive,inactive,,inactive,inactive,inactive,inactive,inactive
CNCC(O)c1ccc(O)cc1 (stereo not given),inactive,inactive,inactive,inactive,inactive,inactive,inactive,inactive,inactive,,inactive,inactive,inactive,inactive,inactive,inactive,inactive,inactive,inactive,inactive
CC(=O)CC(c1ccc(Cl)cc1)c1c(O)c2ccccc2oc1=O (stereo not given),inactive,inactive,inactive,inactive,inactive,inactive,inactive,inactive,inactive,,inactive,inactive,,inactive,inactive,inactive,inactive,inactive,inactive,inactive
c1ccc(P(c2ccccc2)c2ccccc2)cc1,inactive,inactive,inactive,inactive,inactive,inactive,inactive,inactive,inactive,,inactive,inactive,,inactive,inactive,inactive,inactive,inactive,inactive,inactive
C[N+](=O)[O-],inactive,inactive,inactive,inactive,inactive,inactive,inactive,inactive,inactive,,inactive,inactive,inactive,inactive,inactive,inactive,inactive,inactive,inactive,inactive
ClC1=C(Cl)[C@]2(Cl)[C@@H]3[C@@H](Cl)[C@H](Cl)C[C@@H]3[C@@]1(Cl)C2(Cl)Cl,inactive,inactive,inactive,inactive,inactive,inactive,inactive,inactive,inactive,inactive,inactive,inactive,inactive,inactive,inactive,inactive,inactive,inactive,inactive,
c1ccc(-c2ccccc2)cc1,inactive,inactive,inactive,inactive,inactive,inactive,inactive,inactive,inactive,,inactive,inactive,inactive,inactive,inactive,,inactive,inactive,,inactive
CC(Cl)CCl (stereo not given),inactive,inactive,inactive,inactive,inactive,inactive,inactive,inactive,inactive,,inactive,inactive,inactive,inactive,inactive,inactive,inactive,inactive,inactive,inactive
